Compounds with a hit are over-represented: about 5.7% of the library has one in this group of screens.
GLP1R cytotox = qHTS of GLP-1 Receptor Inverse Agonists: Cytotox Screen. HEK293 cAMP-luciferase reporter cells, luminescence, 24 h. Potency, µM (top dose mostly 38.3 µM), usual class: inhibitors. hit rate 0.13% among 410,000. AID 624418, 2012;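 note: loss of luciferase light is scored as toxicity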
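Step one: seed cells (200 cells/uL, DMEM with 10% Nu serum, 1% pen-strep). Step two: 12-hour incubation at 37 deg C. Step three: pin 23 nL compound, incubate 24 hr. Step four: add luciferase reagent, read luminescence 12 min later.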
GLP1R inv ag = qHTS of GLP-1 Receptor Inverse Agonists (Inhibition Mode) | Glucagon-like peptide 1 receptor (Homo sapiens), P43220 | HEK293 GLP-1R CRE-luciferase, luminescence, 24 h; GLP-1R form is constitutively active | Potency, µM (series often up to 38.3 µM), usual class: inhibitors | hit rate 1.6% among 410,000 | AID 624417, 2012; note: nearly all actives have a fitted effect of over 55% in size
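Inverse agonism was detected as reduced cAMP-driven luciferase luminescence after 24 h compound treatment. The cells were HEK293 clones expressing constitutively active human GLP-1R with the reporter. Reporter-only and GPR119 cell lines served as counterscreen controls.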
DRD3 agonist = qHTS of D3 Dopamine Receptor Agonist: qHTS; D(3) dopamine receptor (Homo sapiens), P35462; D3R DiscoveRx beta-arrestin cells, luminescence, 90 min; max activation, %; hit rate 0.58% among 410,000; AID 652048, 2013; in the data active = max activation above about 30%
Target sequence (P35462 whole entry, looked up): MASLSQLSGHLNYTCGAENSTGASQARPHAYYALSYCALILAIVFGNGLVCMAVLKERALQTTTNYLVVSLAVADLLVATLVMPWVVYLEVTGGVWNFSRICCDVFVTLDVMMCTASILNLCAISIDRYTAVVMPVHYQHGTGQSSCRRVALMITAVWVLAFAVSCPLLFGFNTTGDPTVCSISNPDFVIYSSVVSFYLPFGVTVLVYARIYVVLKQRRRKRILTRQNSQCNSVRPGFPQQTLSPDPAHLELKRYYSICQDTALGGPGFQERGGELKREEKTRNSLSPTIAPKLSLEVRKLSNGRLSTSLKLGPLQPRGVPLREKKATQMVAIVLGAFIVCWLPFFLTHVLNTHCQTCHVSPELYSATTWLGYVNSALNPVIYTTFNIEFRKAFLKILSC
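Agonist-mode cell screen: cells plated at 1500/well and incubated overnight at 37 °C, then exposed to library compounds for 90 min at 37 °C. Detection reagent was added for 30–60 min at room temperature, and luminescence was read.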
GLP-1R agonist = qHTS of GLP-1 Receptor Agonists; Glucagon-like peptide 1 receptor (Homo sapiens), P43220; HEK293 GLP-1R CRE-luciferase, luminescence, 4-6 h; cells express a hypersensitive GLP-1R form; Potency, µM (highest dose often 45.6 µM), usual class: activators; hit rate 0.007% among 380,000; AID 624172, 2012
D3 antag = qHTS of D3 Dopamine Receptor Antagonist: qHTS | D(3) dopamine receptor (Homo sapiens), P35462 | D3R cells, DiscoveRx beta-arrestin luminescence, antagonist mode; stronger effect = lower value | max response, negative = inhibition, % | hit rate 2.5% among 360,000; in the data active = max response below about -50%; inconclusive = no clear call, values can overlap the other calls
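Cells expressing the human receptor were seeded at 1500 cells/well, incubated overnight at 37 degrees C in 5% CO2, then exposed to library compounds with dopamine controls for 90 minutes at 37 degrees C before luminescent detection.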
ClpP mod = qHTS Assay for Activators of ClpP | ATP-dependent Clp protease proteolytic subunit (Bacillus subtilis (strain 168)), P80244 | purified B. subtilis ClpP, FRET peptide cleavage, 20 min | Potency, µM (top dose mostly 57.5 µM) | hit rate 1.9% among 340,000 | AID 651965, 2013; active = well fitted falling curve with a large enough effect; inconclusive = small, poorly fitted or top-dose-only effect; inactive = no such curve, though single readings can be large or run the other way; note: the source files actives as falling curves though it sought activators and does not explain the sign; nearly all actives have a fitted effect of over 65% in size
Target sequence (P80244 whole entry, looked up): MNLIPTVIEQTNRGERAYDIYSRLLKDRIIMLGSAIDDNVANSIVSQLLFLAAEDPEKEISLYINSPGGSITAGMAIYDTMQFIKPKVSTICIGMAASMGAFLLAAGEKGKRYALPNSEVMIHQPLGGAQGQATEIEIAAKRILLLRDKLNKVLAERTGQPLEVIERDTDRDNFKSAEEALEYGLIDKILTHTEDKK
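Buffer: 100 mM Tris/HCl pH8, 100 mM KCl, 0.05% low protease BSA, 2.5% glycerol, 0.01% Tween-20. ClpP 10 microg/mL final; 20 min RT; delta FRET normalized to ADEP and DMSO controls.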
Hits are given with their value; - = inactive; ? = inconclusive; . = no result shown. Unless noted, calls come from the whole dose curve; as a rule, active = well fitted curve in the direction sought with a large enough effect; inconclusive = small, poorly fitted or top-dose-only effect, or another doubt; inactive = no such curve, though single readings can be large; an effect the other way counts as inactive or inconclusive.

SMILES | GLP1R cytotox | GLP1R inv ag | DRD3 agonist | GLP-1R agonist | D3 antag | ClpP mod
Nc1c(N(CCC2=CCCCC2)C(=O)COc2ccc(F)cc2Cl)c(=O)[nH]c(=O)n1Cc1ccccc1 | - | - | - | - | -92 | -
Cc1ccc(OCCC(=O)NNC(=O)c2ccncc2)cc1 | - | - | - | - | - | -
CCc1ccc(NC(=O)NCCCN2CCCC2=O)cc1 | - | - | - | - | - | -
CCOC(=O)C1CCCN(S(=O)(=O)c2ccc(C)cc2)C1 (configuration not stated) | - | - | - | - | - | -
Oc1ccc(Cl)cc1/C=N/c1nccs1 | - | - | - | - | - | -
O=c1c2ccccc2sn1-c1ccccc1F | 10µM | 14µM | - | - | ? | -
COc1ccc(C(=O)OCC(=O)N2CCCC2=O)c(OC)c1 | - | - | - | - | -55.5 | -
CC(C)OCCCNc1ncnc2c1[nH]c1ccccc12 | - | - | - | - | - | 18µM
O=C(NCc1ccco1)c1ccc2nc([C@@H]3O[C@H](CO)[C@H](O)[C@H](O)[C@H]3O)[nH]c2c1 | - | - | - | - | - | -
C=CCOc1nc2c(c(=O)n(C)c(=O)n2C)n1Cc1ccccc1Cl | - | - | 36 | ? | - | -
CC(C)(C)OC(=O)C[C@@H]1C/C=C\C[C@@H](CC(=O)NCCO)C(=O)NC[C@@H](c2ccccc2)OC1=O | - | - | - | - | -63 | -
CC1(C(=O)NS(=O)(=O)c2cccc(Cl)c2)CCN1C(=O)Cc1ccc(Cl)cc1Cl (configuration not stated) | - | - | - | - | -83 | -
Cc1cc2c(OCC(O)CN3CCCCC3)cccc2[nH]1 (configuration not stated) | - | - | - | - | - | .
Cc1nnc2c3ccccc3nc(Nc3cccc(O)c3)n12 | - | - | - | . | . | -
C=CCN(CC=C)C(=S)NC(=O)c1ccc(C)c(Br)c1 | ? | 3.2µM | - | - | - | -
CCCCn1c(N)c(N(CCC(C)C)C(=O)c2ccccc2-n2cnnn2)c(=O)[nH]c1=O | - | - | - | - | - | 28µM
O=C(c1cccc(F)c1)N1CCN(Cc2ccco2)CC1 | - | - | - | - | - | -
Cc1c(CC(=O)NCc2ccccc2)c(=O)oc2c(C)c(O)ccc12 | - | ? | - | . | . | -
O=C(N/N=C/c1sc(N2CCOCC2)nc1-c1ccccc1)c1ccc(O)cc1 | - | - | - | - | - | .
C/C=C1\NC(=O)[C@H]2CSSCC/C=C\[C@H](CC(=O)N[C@H](C(C)C)C(=O)N2)OC(=O)C(C(C)C)NC1=O (some centres not stated) | . | . | . | - | . | .
CN(CCc1ccccc1)C(=O)c1ccc(NC(=O)Cc2ccc(NC(=O)C3CCN(C(=O)CCc4ccccc4)CC3)cc2)cc1 | - | ? | - | - | - | -
O=C(c1ccc([N+](=O)[O-])cc1)N1CCC(Cc2ccccc2)CC1 | - | ? | - | - | - | .
COc1ccccc1CCNC(=O)Cc1c(C)c2cc3c(C(C)(C)C)coc3c(C)c2oc1=O | - | - | - | . | . | -
O=C(Nc1ccc(-c2nc3ccccc3[nH]2)cc1)c1ccccc1NS(=O)(=O)c1ccc(F)cc1 | - | ? | - | - | - | 35.5µM
CC(C)(c1ccccc1)c1ccc(OCC(O)CNC2CCN(Cc3ccccc3)CC2)cc1 (configuration not stated) | ? | 1.8µM | - | - | ? | .
SMILES | GLP1R cytotox | GLP1R inv ag | DRD3 agonist | GLP-1R agonist | D3 antag | ClpP mod
COc1ccc(OC)c(CCNC(=O)Cn2ccc3cc(S(=O)(=O)N4CCCCC4)ccc32)c1 | - | - | - | . | . | -
CC(=O)Nc1cccc(NC(=O)CSc2nc(C)c(C)c(C)c2C#N)c1 | - | - | - | - | - | -
Cc1ccc([C@H]2C[C@H](O)[C@@H](n3cc(C4CC4)nn3)CN2Cc2cccs2)cc1 | - | ? | - | - | - | -
CC(C)c1ccc(S(=O)(=O)c2nnn3c2nc(N2CCOCC2)c2sccc23)cc1 | - | - | - | . | . | -
COc1ccccc1N1CCN(C(=O)c2ccc3nc(-c4ccco4)c(-c4ccco4)nc3c2)CC1 | - | ? | - | - | - | -
O=C(NCCc1ccccc1Cl)c1sc2ncccc2c1-n1cccc1 | - | ? | - | . | . | -
Cc1cc(C)n(-c2nc(NCCO)c3c4c(sc3n2)CCCC4)n1 | ? | 4.5µM | - | - | ? | -
Cc1ccc(Cn2c(=O)n(Cc3ccccc3Cl)c(=O)c3cccnc32)cc1 | - | - | - | . | . | -
CCN(CC)CCCNC(=O)c1ccc2c(Cl)c3c(nc2c1)CCCC3 | ? | 4.5µM | - | - | - | -
C=CS(=O)(=O)N(Cc1ccccc1Br)[C@H](CO)CC(C)C | - | ? | - | - | -81 | -
CN1CCN(c2ccc(CNC(=O)C3(C)Cc4c(-c5ccccc5)ccnc4O3)cc2)CC1 (configuration not stated) | - | - | - | - | -62 | -
Cc1ccc(F)c(S(=O)(=O)NC(=O)C2(C)CCN2C(=O)c2cccc3ccccc23)c1 (configuration not stated) | - | - | 72 | - | - | -
O=C(CCN1C(=O)COc2ccccc21)NCCC1=CCCCC1 | - | - | - | - | -110.0 | -
Cc1ccc(C)c(-c2cc(C(=O)Nc3nccs3)c3ccccc3n2)c1 | - | ? | 32 | - | - | -
OC(COc1ccc(CNCCc2ccc(C(F)(F)F)cc2)cc1)CN1CCCCC1 (configuration not stated) | ? | 2.2µM | - | - | ? | .
Cc1ccc(OCCC(=O)OCC(=O)NNC(=O)c2ccccc2)cc1 | - | - | - | - | - | 25µM
CC(=O)c1cc(C#N)c(SCCC(C)C)nc1C | - | - | - | ? | - | -
c1cnc(N2CCN(Cc3c[nH]c4ccccc34)CC2)nc1 | - | ? | - | - | -51 | -
COc1cccc(/C=C2\SC(=S)N(CCCC(=O)N3CCCC3)C2=O)c1 | ? | 5.01µM | - | - | - | -
CC(C)C[C@@H]1NC(=O)[C@H](CCCN)NC(=O)[C@H](C(C)C)NC(=O)[C@@H]2CCCN2C(=O)[C@@H](Cc2ccccc2)NC(=O)[C@H](CC(C)C)NC(=O)[C@H](CCCN)NC(=O)[C@H](C(C)C)NC(=O)[C@@H]2CCCN2C(=O)[C@@H](Cc2ccccc2)NC1=O | . | . | 31 | . | . | .
COCCN1C[C@@H](CO)O[C@@H](n2cnc3c(NC4CCCC4)ncnc32)C1 | - | - | - | - | - | -
COc1cccc(NC(=O)CN2C(=O)NC3(CCc4ccccc43)C2=O)c1 (configuration not stated) | - | - | - | - | - | -
C(=C\c1ccccc1)/CN1CCN(C(c2cccc3ccccc23)c2nnnn2C2CCCC2)CC1 (configuration not stated) | - | ? | - | - | -99 | -

High-throughput results: PubChem, National Center for Advancing Translational Sciences (NCATS)
